Experimental data: publication PMC8769072, “Proteome‐scale mapping of binding sites in the unstructured regions of the human proteome” (Molecular Systems Biology, 2022)

Target: YES1 90-152, P07947
Sequence (P07947 90-152): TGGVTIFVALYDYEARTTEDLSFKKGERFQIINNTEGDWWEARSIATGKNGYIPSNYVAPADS

| Binder | selected by phage display |
| --- | --- |
| KDRPLPPAPLSPAPGP [MAP1A, P78559] | confidence 3 (active) |
| LPPPPPPDRPYSVGAE [CBL, P22681] | confidence 4 (active) |
| TKTPPRDLPTIPGVTS [EIF4EBP1, Q13541] | confidence 3 (active) |
| AAVGVSKPLPSVPPSI [MADD, Q8WXG6] | confidence 2 (active) |
| SERELPQPPPLLSPQN [SAMD11, Q96NU1] | confidence 4 (active) |
| TLTDLPLLPGVPMAGD [LRRC46, Q96FV0] | confidence 2 (active) |
| RLSLEGLPSLPSMHEY [IRS2, Q9Y4H2] | confidence 3 (active) |
| TVELEEKRFRTLPLVP [ELL3, Q9HB65] | confidence 3 (active) |
| ELPLLPPPPSLPTIGA [SETD5, Q9C0A6] | confidence 3 (active) |
| LPSAESLSRRPLPALP [EFS, O43281] | confidence 3 (active) |
| QPLPPAPTSVPPAAFP [PER1, O15534] | confidence 2 (active) |
| PLPPPPPLPKIQPLEP [ZBTB21, Q9ULJ3] | confidence 2 (active) |
| QQQQQQLPALPPTPQQ [R3HDM2, Q9Y2K5] | confidence 2 (active) |
| FAGLPLPLPPTSQGLS [PROSER1, Q86XN7] | confidence 3 (active) |
| AAPTLGHRTLPLLPSL [PRRT4, C9JH25] | confidence 2 (active) |
| QLGDLPPKPQLSDLPP [ASAP1, Q9ULH1] | confidence 2 (active) |

| Binder | selected by phage display |
| --- | --- |
| PGRGLPQLPSSAYSVD [ST5, P78524] | confidence 4 (active) |
| TSTLPPLPLPPLLPGD [CDK12, Q9NYV4] | confidence 3 (active) |
| LPLPPLPGAGIPPPPP [FMN2, Q9NZ56] | confidence 2 (active) |
| LQRTLPSVPPDTKLSK [TCF24, Q7RTU0] | confidence 2 (active) |
| PTPSSPLPSVPVSVPA [PLEKHN1, Q494U1] | confidence 3 (active) |
| TAGPGRPLPQRPMPDQ [ZFHX2, Q9C0A1] | confidence 2 (active) |
| LPSLPLEPSLLSGVVQ [LRP10, Q7Z4F1] | confidence 2 (active) |
| APTLPLPPPPGFPPLP [SETD1B, Q9UPS6] | confidence 3 (active) |
| QPAVFPPSFRELPPPP [IFT52, Q9Y366] | confidence 4 (active) |
| SRALPATPQLPSRSGV [WIPF1, O43516] | confidence 3 (active) |
| NQQKALPPPPASIPPP [FMN1, Q68DA7] | confidence 2 (active) |
| TFRWTSLTRELPPPPP [KMT2B, Q9UMN6] | confidence 2 (active) |
| DKTSSIQSRPLPSPPK [BCAR1, P56945] | confidence 2 (active) |
| NLEVKSLRALPATPAL [PDE4DIP, Q5VU43] | confidence 2 (active) |
| IQSIPLPPTTHTRLPA [TSHZ1, Q6ZSZ6] | confidence 2 (active) |
